Reference: PubChem BioAssay (EPA / NIEHS)
Calls of active or inactive are those of the source. The calls were made as follows: active = hit-call score of the fitted dose curve at least 0.9, where 1 is the maximum; inactive = score below 0.9.

experiment: CCTE_Shafer_MEA_acute_per_network_burst_spike_number_mean: CCTE's Neural Acute Assay for Average Number of Spikes in a Network Burst, Shafer Lab (AID 2284019)
Procedure: CCTE_Shafer_MEA_acute assay is conducted using Axion Biosystems 48 well microelectrode array (MEA) plates and Maestro recording system. Each well of the MEA plate contains a grid of 16 microelectrodes embedded in the culture surface. Electrically active cells, such as neurons, can be cultured over the electrodes, and electrical activity in these cells can be recorded extracellularly. The spontaneous firing of neurons is captured from each electrode on a microsecond timescale providing both temporally and spatially precise data. […] The CCTE_Shafer_MEA_acute assay uses primary cultures of rat cortical neurons. As these cultures mature over time, neural networks develop functional activity and form cohesive networks in which electrical activity can be highly coordinated. Baseline 40-minute recordings are made on days post-plating 13 or 15, followed by a secondary 40-minute recording after chemical exposure.CCTE_Shafer_MEA_acute_per_network_burst_spike_number_mean is a component of the CCTE_Shafer_MEA_acute assay. It measures the average number of spikes (action potential firings) in a network burst (temporally-clustered group of spikes across multiple electrodes) as the total number of spikes in a network burst divided by the number of network bursts during a recording in a microelectrode array (MEA) using Axion Biosystems Maestro 768 channel amplifier with the AxIS adaptive spike detector. The recordings before and after chemical treatment are used to calculate a percent change in the mean number of spikes in a network burst in each well.Data from the assay component CCTE_Shafer_MEA_acute_per_network_burst_spike_number_mean was analyzed into 1 assay endpoint. This assay endpoint, CCTE_Shafer_MEA_acute_per_network_burst_spike_number_mean, was analyzed in the negative analysis fitting direction relative to DMSO as the negative control and baseline of activity. Using a type of functional reporter, gain or loss-of-signal activity can be used to understand electrical activity.
Spontaneous activity in the cortical cultures was recorded using an Axion Biosystems Maestro 768 channel amplifier and Axion Integrated Studios (AxIS) v1.8 (or later) software. The amplifier recorded from all channels simultaneously (gain = 1200 x; sampling rate = 12.5 kHz/channel): raw signals were filtered with a Butterworth band-pass filter (300-5000 Hz), which filters out slower local field potentials leaving only fast potentials, i.e., "spikes", arising from extracellular currents associated with action potentials (Pine 2006; Wheeler and Nam 2011). On-line spike detection of filtered signals was conducted with the AxIS adaptive spike detector, using a threshold of 8x the root mean squared (rms) noise on each channel. Any electrodes with rms noise levels greater than 5 uV were grounded (e.g., no data were recorded). Once grounded, an electrode was grounded for the duration of the experiment. All recordings were conducted at 37 C. Wells were deemed usable if on the day of the exposure >/= 10 electrodes were active (defined as >/= 5 spikes/min). On DIV 13 or 15, a minimum of three wells from one cortical culture preparation were treated with each compound (0.03-40 uM). Prior to recording baseline activity, each mwMEA plate was placed in the Maestro at 37 C and allowed to sit for 20 min while firing rates stabilized. Baseline activity (40 min) was recorded before the addition of each compound. An additional 40 min of spontaneous activity was recorded in the presence of each compound. Changes in network parameters relative to baseline were assessed following compound treatment.

SMILES	outcome	AC50
CN(C)CCCN1c2ccccc2Sc2ccc(Cl)cc21	inactive	–
CCCCC(CC)COP(=O)(OCC(CC)CCCC)OCC(CC)CCCC (stereo not drawn)	inactive	–
O=C(N[C@@H](c1ccccc1)[C@@H]1CCCCN1)c1cccc(C(F)(F)F)c1Cl	inactive	–
O=C(O)CN(CC(=O)O)CC(=O)O	inactive	–
CCN(CC)CCOc1ccc(C(=C(Cl)c2ccccc2)c2ccccc2)cc1	inactive	–
OCC(CO)n1cnc(-c2ccc(F)cc2)c1-c1ccnc(Oc2ccccc2)n1	inactive	–
COc1ccc(OC(F)(F)F)cc1CN[C@H]1CCCN[C@H]1c1ccccc1	–	2.07 µM (active)
NC(=Nc1ccccc1)Nc1ccccc1	inactive	–
COC(=O)[C@H]1[C@H]2C[C@@H]3c4[nH]c5cc(OC)ccc5c4CCN3C[C@H]2C[C@@H](OC(=O)c2cc(OC)c(OC)c(OC)c2)[C@@H]1OC	–	0.808 µM (active)
Nc1nc(=S)c2[nH]cnc2[nH]1	–	17.1 µM (active)
CC(N)=O	inactive	–
CCCC(=O)O	inactive	–
CN(C)C(=O)NC1(c2ccccc2)CCN(CC[C@@]2(c3ccc(F)c(F)c3)CN(C(=O)c3ccccc3)CCO2)CC1	inactive	–
Cc1cc(SC2=C(O)C[C@@](CCc3ccc(N)cc3)(C(C)C)OC2=O)c(C(C)(C)C)cc1CO	inactive	–
CC1=C(C)S(=O)(=O)CCS1(=O)=O	inactive	–
C/C=C/c1ccc(OC)cc1	inactive	–
O=C1OC(c2ccc(O)cc2)(c2ccc(O)cc2)c2ccccc21	inactive	–
Cc1ccc(-c2cc(C(F)(F)F)nn2-c2ccc(S(N)(=O)=O)cc2)cc1	inactive	–
CN(C)C(=O)NC1(c2ccccc2)CCN(CCC[C@]2(c3ccc(Cl)c(Cl)c3)CCCN(C(=O)c3ccccc3)C2)CC1	inactive	–
Cc1cc(Cc2ccc(N)c(C)c2)ccc1N	inactive	–
CSc1ccc(Oc2ccc(S(N)(=O)=O)cc2CN(C)C)cc1C	inactive	–
Cc1ccc(C(C)(C)C)c(O)c1	inactive	–
Cc1c(C)c2c(c(C)c1O)CCC(C)(COc1ccc(CC3SC(=O)NC3=O)cc1)O2 (stereo not drawn)	–	3.02 µM (active)
CCc1cc(C2=C(C(=O)O)N(c3ccccc3C(F)(F)F)S(=O)(=O)c3ccccc32)cc2c1OCO2	inactive	–
CC(C)NCC(O)c1ccc(O)c(O)c1 (stereo not drawn)	inactive	–
Oc1ccc(O)cc1	inactive	–
CC(C)COC(=O)CCCCC(=O)OCC(C)C	inactive	–
c1ccc2occc2c1	inactive	–
